Compound activity deposited in PubChem by National Center for Advancing Translational Sciences (NCATS).
SW480 rereplic: DNA re-replication induction in SW480 cells | 340,000 compounds, 1.8% hits | SW480 DNA re-replication, Hoechst DNA content imaging, 48 h | Potency, µM (top dose mostly 46.1 µM), without a hit: top-dose re-replication activation, usual class: activators; also: % of control where 0% means no effect; nearly all actives have a fitted effect of over 55% in size
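250 cells/well; 23 nL cpd via pin tool; 48 hr, 37 C, 5% CO2; Hoechst 40 min; imager read of total nuclear intensity, ex 405/em 500-530 nm.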
KB-3-1 tox: kills parental KB-3-1 adenocarcinoma cells | KB-3-1 viability, CellTiter-Glo ATP luminescence, 72 h | Potency, µM (doses to about 46.1 µM), hits mostly cytotoxic | 400,000 compounds, 1.4% hits; also: % is scaled to controls: 0 for no effect and ±100 for the full control effect; nearly all actives have a fitted effect of over 60% in size
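Viability of parental KB-3-1 cells, measured by CellTiter-Glo luminescence, followed a 72 h incubation at 37 °C with pinned compounds in phenol-red-free DMEM containing 10% FBS.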
MCF10A rerep: DNA re-replication induction in MCF 10a cells | MCF 10A DNA re-replication, Hoechst nuclear intensity, 48 h | Potency, µM (titrated, usually from 46.1 µM), for the others: at the top dose activity, positive = re-replication, actives largely listed as activators | 350,000 compounds, 2.9% hits | AID 624296; also: % of control where 0% means no effect; nearly all actives have a fitted effect of over 50% in size
HT1080 IDH1KD tx: kills HT-1080 cells with IDH1 knockdown. AID 686971. Potency, µM (top dose mostly 46.1 µM), for inactives: at the highest dose activity, negative = toxicity, most hits filed as cytotoxic. 360,000 compounds, 2% hits. HT-1080 IDH1 knockdown viability, ATP luminescence, 48 h;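 also: 0% = DMSO wells and -100% = cell-free medium wells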
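% activity derives from luminescence (CellTiter-Glo), normalised to DMSO and no-cell wells. HT-1080-IDH1KD cells, 750/well, had 48 h compound exposure at 37 °C.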
HT1080NT lethal: kills 2HG-producing HT-1080-NT fibrosarcoma cells; HT-1080-NT fibrosarcoma viability, CellTiter-Glo ATP luminescence, 48 h; Potency, µM (top dose mostly 46.1 µM), inactives show at the highest dose activity, negative = less viability, usual class: cytotoxic; 360,000 compounds, 1.6% hits; AID 686970;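 also: NT is the 2HG producing partner of a matched IDH1 knockdown line; 0% = DMSO-treated cells and -100% = media-only wells without cells; nearly all actives have a fitted effect of over 55% in size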
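Viability of the 2HG-overproducing fibrosarcoma line after 48 hours of compound exposure at 37 degrees C was determined by luminescence with CellTiter-Glo, and concentration-effect curves were then fitted and categorized.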
KB-V1 cytotox: KB-V1 MDR subline cytotoxicity; KB-V1 MDR cells viability, CellTiter-Glo, 72 h; Potency, µM (titrated, usually from 46.1 µM), hits mostly cytotoxic; 400,000 compounds, 3.4% hits; AID 1347076; also: % is scaled to controls: 0 for no effect and ±100 for the full control effect; nearly all actives have a fitted effect of over 60% in size
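KB-V1 cells (P-gp-expressing MDR subline of KB-3-1) in phenol-red-free DMEM with 10% FBS were exposed to library compounds over a concentration series for 72 h at 37 degrees C. Viability read by CellTiter-Glo luminescence; concentration-effect curves fitted after normalization.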
* hit, by the source's call; i = inactive; u = inconclusive; x = not tested or not shown; ! = not confirmed by another sample; [ ] = another dose, or the depositor's remark. An excerpt weighted towards active compounds, which were near 7.9% of everything screened. Calls follow the shape of the dose curve; as a rule, active = well fitted curve in the direction sought with a large enough effect; inconclusive = small, poorly fitted or top-dose-only effect, or another doubt; inactive = no such curve, though single readings can be large; an effect the other way counts as inactive or inconclusive. Potency is read from the fitted curve at half-maximal effect.

SMILES	SW480 rereplic	KB-3-1 tox	MCF10A rerep	HT1080 IDH1KD tx	HT1080NT lethal	KB-V1 cytotox
Cn1c(N)c(C(=O)CSc2nc3ccccc3[nH]2)c(=O)n(C)c1=O	-2%	i	-1%	0%	7%	i
CCOC(=O)N1CCC(N2C(=O)c3ccccc3C2Nc2cc(OC)c(OC)c(OC)c2)CC1 (centres undefined)	13%	i	-2%	-6%	16%	i
CCc1nc(SCC(=O)N2CCC(C)CC2)c2c(=O)n(C)c(=O)n(C)c2n1	-17%	i	17%	-9%	6%	u
O=S(=O)(c1ccc(SCCOc2ccccc2)nc1)N1CCCC1	-3%	i	1%	9%	0%	i
COC(=O)c1sc(NC(=O)COc2c(C)cccc2C)nc1C	0%	i	1%	-1%	-1%	i
CCCCSc1nnc([C@H](C)NC(=O)OC(C)(C)C)o1	-3%	i	16%	-18%	4%	13µM*
COc1cc(C=C(c2nc3ccccc3s2)c2nc3ccccc3s2)ccc1O	u	i	21µM*	u	u	i
COc1ccc(-c2ccc([C@H]3[C@H]4C=CC[C@@H](C)[C@@H]4C(=O)N3Cc3ccccc3)c(F)c2)cc1OC	9%[9.22 µM]	u	-8%	u	u	u
COc1ccc(C(=O)CC(=O)c2ccc(OC)cc2)cc1	1%	i	4%	-1%	-16%	u
O=c1cc(CN2CCN(C/C=C/c3ccccc3)CC2)c2cc(O)c(-c3ccccc3)cc2o1	18µM*	u	13%	16%	6%	i
Cc1nn(-c2nnc(NCc3ccccc3)nn2)c(C)c1Br	111%	8.2µM*	15%	11%	-2%	21µM*
C#Cc1cccc(Nc2nc(NCc3ccccc3OC)nc3ccsc23)c1	x	u	x	u	21µM*	u
CC(C)(C)NC[C@@H](O)COc1ccccc1C1CCCC1	0%[20.6 µM]	x	2%[20.6 µM]	x	x	x
COc1ccccc1-c1c(C)[nH]n2c(=O)c(Cc3ccccc3)c(C)nc12	-5%	i	-2%	2%	1%	i
O=C(N/N=C/c1ccc(Br)s1)c1cccs1	3%	u	3%	-5%	-15%	i
CCN(CC)S(=O)(=O)c1ccc(S(=O)(=O)N2CCCC2)cc1	-2%	i	-1%	-4%	1%	i
CCOc1nc(SCCOc2ccc(Cl)cc2Cl)nc(N(C)C)n1	-2%	i	110%	5%	26%	21µM*
CCNC(=S)N/N=C1\CCCCc2ccccc21	-2%	i	28%	8%	8%	16µM*
COc1ccc(-c2cc(C(F)(F)F)nc(-n3cc(Cl)cn3)n2)cc1	u	i	u	3%	u	23µM*
O=C(c1ccc(Cl)c(Cl)c1)N1CCC(=O)N([C@H](COCc2ccc(Cl)cc2)Cc2ccccc2)CC1	x	u	x	26µM*	u	21µM*
COc1ccc(CC2(CO)CCN(Cc3ccc(OC(F)(F)F)cc3)CC2)cc1	u	u	17%	-21%	u	i
Cc1ccc(NS(=O)(=O)c2cccc(C(=O)Nc3cc(C)on3)c2)cc1	u	i	8%	-4%	-2%	4.6µM*
C=CC[C@H](CC(=O)N(CCO)Cc1ccccc1)C(=O)N[C@@H](COC(=O)[C@H](CC=C)CC(=O)OC(C)(C)C)Cc1c[nH]c2ccccc12	25%	u	23µM*	u	u	u
O=S1(=O)c2ccc(Br)cc2N2CCC[C@H]2CN1Cc1ccccc1	5.2µM*	u	2.6µM*	5.8µM*	u	5.2µM*
CC1Cc2ccccc2N1C(=O)CSc1nnc(-c2ccccc2Cl)o1 (centres undefined)	x	i	x	x	x	i
CCn1c2ccccc2c2cc(C3C(C#N)=C(N)Oc4n[nH]c(COC)c43)ccc21 (centres undefined)	30%	i	u	8.9µM*	11µM*	i
COc1ccc(C)cc1NC(=O)CNC(c1ccccc1)c1ccccc1	25%	i	u	12%	-1%	i
C=CCc1c(O)c(CC)cc2c(C)cc(=O)oc12	12µM*	i	4%	-8%	1%	i
